# In PubChem BioAssay (Tox21):
# “And” between values parts separate entries of the source, which are not always exact repeats. Equal values may be shown once. Records with an inconclusive call do not appear. Where a call stands in place of a potency, no number is given. The source made the active and inactive calls. The call rests on the fitted dose curve; in most records, active means well fitted cell-killing curve with a large enough effect in the repeat runs; inconclusive means weak or mixed curves, or effect the other way; inactive means flat fitted curve, though single readings scatter.
# Test: qHTS RealTime-Glo MT Cell Viability Assay in HEK293 cells - 32 hour (AID 1224868); further: nearly all actives have a fitted effect of over 50% in size; on activity change, negative = cytotoxic: top concentration of the series differs between compounds
# Conditions: RealTime-Glo luminescence; series mostly up to 76.8 µM
# Source text: National Center for Advancing Translational Sciences [NCATS]
# NIH Chemical Genomics Center [NCGC]
# U.S. Environmental Protection Agency [EPA]
# National Institutes of Environmental Health Sciences [NIEHS]
# National Toxicology Program [NTP]
# U.S. Food and Drug Administration [FDA]
# Measure of cell viability is critical in the cell-base assay. Analysis of cell viability is necessary for the characterization of cell responses to cytotoxic drugs and environmental stress. A RealTime-Glo MT Cell Viability Assay to monitor cell viability in real time of continues cell culture during 40 hours of compound treatment was used to screen Tox21 10K library compounds in Hek293 cells. The RealTime-Glo MT Cell Viability Assay is a nonlytic, homogeneous, bioluminescent method to measure cell viability in real time using a simple, plate-based method. The assay involves adding NanoLuc luciferase and a cell-permeant prosubstrate to cells in culture. Viable cells reduce the proprietary prosubstrate to generate a substrate for NanoLuc luciferase. This substrate diffuses from cells into the surrounding culture medium, where it is rapidly used by the NanoLuc Enzyme to produce a luminescent signal. The signal correlates with the number of viable cells, making the assay well suited for cytotoxicity studies.
# Tox21 Assay Protocol Summary:
# The mixture of Hek293 cell suspension and reagents were dispensed at 600cells/6 ul/well in 1536-well tissue culture treated black solid bottom plates using a Multidrop dispenser. After the assay plates were incubated at a 37 C/5% CO2 incubator for 5 hours, 23 nL of compounds dissolved in DMSO, positive and negative controls was transferred to the assay plate by a pintool work station. The plates were incubated at 37 C for 40 hours. The luminescence intensity were measured at 0h, 8h, 16h, 24h, 32h and 40h time points using ViewLux plate reader during compound treatment.
# Potency means the concentration at half of the fitted maximal effect.
SMILES,Potency,"activity change, negative = cytotoxic"
O=C(O)c1ccccc1OP(=O)(O)O,inactive,–
CCO/C([O-])=N/c1c[n+](N2CCOCC2)no1,inactive,–
NCCCNCCSP(=O)(O)O,–,3.62% [at 6.97 µM] (inactive)
CCO[Si](CCC1CCC2OC2C1)(OCC)OCC (stereo not given),inactive,–
CCN(CC)CCNC(=O)c1cc(S(C)(=O)=O)ccc1OC,inactive,–
OCCCC1CCCCC1,inactive,–
O=c1cc(-c2ccccc2)oc2ccccc12,15.5 µM (active) and 6.88 µM (active),–
CC(=O)Nc1c(I)cc(I)c(C(=O)O)c1I,inactive,–
Cc1cnc(NS(=O)(=O)c2ccc(N)cc2)nc1,inactive,–
O=c1n(CCO)c(=O)n(CCO)c(=O)n1CCO,inactive,–
CCCC(=O)O[C@]1(C(=O)CO)CC[C@H]2[C@@H]3CCC4=CC(=O)CC[C@]4(C)[C@H]3[C@@H](O)C[C@@]21C,inactive,–
CCc1cccc2c(CCO)c[nH]c12,inactive,–
CC(C)(O)C(=O)c1ccccc1,inactive,–
N#Cc1ccc(C2CCCc3cncn32)cc1 (stereo not given),inactive,–
C1OCOCO1,inactive,–
O=c1[nH]c(=O)n([C@H]2C[C@H](O)[C@@H](CO)O2)cc1I,inactive,–
C=C(C)CS(=O)(=O)O,inactive,–
CC(C)(C)NCCNC(C)(C)C,inactive,–
NS(=O)(=O)c1ccccc1Cl,inactive,–
CCS(=O)(=O)c1ccc(OC)c(C(=O)OC)c1,inactive,–

SMILES,Potency,"activity change, negative = cytotoxic"
Cc1cc2c(cc1S(N)(=O)=O)S(=O)(=O)CCC2,inactive,–
CO[C@]12C[C@@H](COC(=O)c3cncc(Br)c3)CN(C)[C@@H]1Cc1cn(C)c3cccc2c13,inactive,–
CC(=O)OCC(=O)[C@@]1(O)CC[C@H]2[C@@H]3CCC4=CC(=O)CC[C@]4(C)[C@H]3C(=O)C[C@@]21C,inactive,–
CCCCCCCCCCCCN(CCCCCCCCCCCC)CCCCCCCCCCCC,inactive,–
CCCCCSCCCCC,inactive,–
CCN(Cc1ccncc1)C(=O)C(CO)c1ccccc1 (stereo not given),inactive,–
CC(=O)c1ccccc1O,inactive,–
CN1CCN(c2cc3c(cc2F)c(=O)c(C(=O)O)cn3-c2ccc(F)cc2)CC1,inactive,–
C=C1CC[C@H]2C[C@@H]1C2(C)C,inactive,–
c1ccc(CC2=NCCN2)cc1,inactive,–
COC(=O)[C@@H](N)Cc1ccc(O)c(O)c1,inactive,–
O=C(O)CNC(=O)c1ccc([N+](=O)[O-])cc1,inactive,–
Nc1ccccc1S(=O)(=O)O,inactive,–
CC(=O)OCC(=O)[C@@]1(O)CCC2C3CCC4=CC(=O)CC[C@]4(C)C3[C@@H](O)C[C@@]21C (stereo not given in full),inactive,–
CCCN1CCCC[C@H]1C(=O)Nc1c(C)cccc1C,inactive,–
CN1C(=O)N(C)C(O)C1O (stereo not given),inactive,–
CC(C)CCCC(C)N (stereo not given),inactive,–
CC(C)OC(=O)c1ccccc1,inactive,–
CCOC(=O)[C@H](CCc1ccccc1)N[C@@H](C)C(=O)N1[C@H](C(=O)O)C[C@@H]2CCC[C@@H]21,inactive,–
Cc1cccc(C)c1NC(=O)C(C)N (stereo not given),inactive,–
